# Data reported in the supplement of paper PMC6555819.
# Tests used:
# Assay in all cases: PBM binding z-score (relative to random genomic background probes); higher = stronger binding; sequences stand for … in GC…GCGATTGACAGCGTAGAATGAAGG
# [1] = system: PPARg:RXRa DBDmut IVT, anti-RXR (DBD mutation: RXRa K156A/R161A, NR concentration 270 nM, RXRa partner concentration 90 nM)
# Method in brief: (§1)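 Each nuclear receptor dimer, without ligand, was incubated for 1 h on custom Agilent 4×180K protein-binding microarrays. Binding was detected with antibodies against each partner (one per run), and scanned fluorescence was regression-normalized. The binding z-scores are referenced to random human genomic background probes.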
# [2] = system: PPARg:RXRa IVT, anti-PPARg (NR concentration 270 nM, RXRa partner concentration 90 nM)
# Method in brief: as §1
# [3] = system: PPARg DBDmut:RXRa IVT, anti-PPARg (DBD mutation: PPARg1 K132A/R137A, NR concentration 270 nM, RXRa partner concentration 90 nM)
# Method in brief: as §1
# [4] = system: PPARg DBDmut IVT, anti-PPARg (DBD mutation: PPARg1 K132A/R137A, NR concentration 270 nM)
# Method in brief: as §1
# [5] = system: PPARg homodimer (NR concentration 180 nM)
# Method in brief: as §1
# [6] = system: PXR:RXRa (NR concentration 270 nM, RXRa partner concentration 90 nM)
# Method in brief: as §1
# [7] = system: PXR homodimer (NR concentration 270 nM)
# Method in brief: as §1
# [8] = system: RARa:RXR (NR concentration 270 nM, RXRa partner concentration 90 nM)
# Method in brief: as §1
# [9] = system: RARa homodimer (NR concentration 270 nM)
# Method in brief: as §1
# [10] = system: RARb:RXRa (NR concentration 270 nM, RXRa partner concentration 90 nM)
# Method in brief: as §1
# [11] = system: RARb homodimer (NR concentration 270 nM)
# Method in brief: as §1
# [12] = system: RARg:RXRa (NR concentration 270 nM, RXRa partner concentration 90 nM)
# Method in brief: as §1
# [13] = system: RARg homodimer (NR concentration 270 nM)
# Method in brief: as §1
# [14] = system: RXRa DBDmut IVT, anti-RXR (DBD mutation: RXRa K156A/R161A, NR concentration 90 nM)
# Method in brief: as §1
# [15] = system: RXRa homodimer (NR concentration 180 nM)
# Method in brief: as §1
# [16] = system: THRa:RXRa (NR concentration 90 nM, RXRa partner concentration 90 nM)
# Method in brief: as §1
# [17] = system: THRa homodimer (NR concentration 90 nM)
# Method in brief: as §1
# [18] = system: VDR:RXRa (NR concentration 270 nM, RXRa partner concentration 90 nM)
# Method in brief: as §1
# [19] = system: VDR homodimer (NR concentration 270 nM)
# Method in brief: as §1
Sequence,PBM binding z-score [1],PBM binding z-score [2],PBM binding z-score [3],PBM binding z-score [4],PBM binding z-score [5],PBM binding z-score [6],PBM binding z-score [7],PBM binding z-score [8],PBM binding z-score [9],PBM binding z-score [10],PBM binding z-score [11],PBM binding z-score [12],PBM binding z-score [13],PBM binding z-score [14],PBM binding z-score [15],PBM binding z-score [16],PBM binding z-score [17],PBM binding z-score [18],PBM binding z-score [19]
AGAATGGGGTTAAGATCAGGGAAACAGAATACAT,3.55,3.66,1.77,1.97,2.18,2.98,2.24,3.46,1.79,2.47,1.9,2.99,1.4,1.99,4.56,3.23,1.67,2.91,1.27
AGTCAAAGTTCAGGACGAGATAACGTAAAGCACG,-0.425,1.35,0.702,0.865,1.35,1.99,0.795,1.85,1.11,4.1,2.69,3.84,4.59,2.82,2.8,1.76,0.431,2.19,1.95
CCTTACGGGTCAGGAGGTTATAGCACGACGAGCG,1.26,2.77,0.0175,-0.373,1.97,2.86,0.19,4.14,0.79,3.63,3.15,4.9,4.22,-0.195,4.96,2.37,0.0139,3.14,0.418
CTAACTAGGTCAAGGTCAAAGTCGGTTTGTGCCA,8.82,8.88,2.1,2.34,2.99,5.04,1.89,4.65,0.786,5,5.03,5.89,6.45,3.03,5.12,4.19,3.77,5.07,3.88
AGTCGGAGGACAAAGGTCAGAGCTACGCCAGTGA,0.569,3.68,0.374,-0.0334,3.93,3.98,0.166,5.06,1.59,4.31,4.3,6.16,5.52,0.767,5.6,3.63,0.663,3.28,1.37
GCTGCTAGGTCAACTGATGGTCAGCTAGAGCTCG,4.87,3.91,-0.00234,0.522,0.71,1.55,-0.557,2.21,0.274,4.28,3.68,5.23,5.53,1.73,2.87,3.1,1.07,1.5,0.0219
TGAATGAGGTGAAAGATCAGGGAACGTGGCGTCG,3.85,5,2.22,0.574,0.746,0.587,-0.0848,1.8,-0.562,1.48,0.154,1.51,0.868,-0.365,2.17,2.78,0.878,0.449,-0.213
CCTTACGGGTCAAGGTTATACCACGGGTGGTACG,1.19,3.53,-0.379,-0.205,3.33,3.49,0.498,4.11,1.71,4.21,3.44,4.96,4.75,0.758,5.09,2.97,0.619,3.65,1.65
AGAGTGAGGTTACCAAAGATCAGGGAAACGCTTG,1.07,1.49,-0.228,-0.0667,0.744,1.7,0.558,1.97,0.667,2.48,1.61,2.25,1.78,0.473,2.81,2.84,1.16,1.64,0.671
CGTCAAAGTTCATGGTAACGTAACAGAAAGCAGC,0.9,2.06,1.17,1.03,3.91,4.52,2.84,3.68,1.6,5,4.04,5.3,5.92,4.79,4.53,1.98,-0.212,4.33,4.64
CCGACTGGGGCAAAGGTTACGATACTCAGTACGA,4.56,6.38,0.809,0.584,4,2.51,-0.536,4.39,-0.413,2.57,2.03,3.68,1.78,0.541,3.62,1.81,-0.139,1.61,-0.301
AGCTCTAGGTAAAAGTTCAGTGAATCCCGAGGAT,2.59,2.87,-0.0694,0.333,0.844,1.73,1.44,1.55,0.488,2.4,2.44,1.57,1.62,0.637,1.46,1.14,0.029,0.974,1.69
CCTGCTAGGTCAATGGTCAGCTAAAGCAGCTCGC,4.63,4.19,-1.03,-1.12,0.944,0.92,-0.545,1.82,-0.551,3.73,3.08,3.62,4.47,1.7,2.3,2.29,0.588,1.02,0.186
AGAATGAGGTTAAGATTAGGGAAACAGAATACAT,2.37,2.53,0.926,1.13,1.38,1.24,0.222,2.11,1.36,1.91,0.693,1.98,1.56,1.13,2.57,2.63,0.72,1.36,0.435
AATTCAGGGTCACTAGGCCAGAGTAGGTACGAAT,4.91,6.4,5.15,2.77,4.18,4.19,0.429,5.62,1.32,4.89,3.83,6.06,5.56,3.39,6.68,4,1.78,4.79,2.97
CCTACTGGGGCAAAGGTCATTGATTCCAATGCTC,6.11,7.2,0.312,-0.624,2.42,5.6,0.979,6.37,0.341,4.66,4.6,6.11,4.61,0.782,6.93,3.66,0.71,4.96,1.92
AGTCAAAGTTCAGTAGGTAACGTAAGATTCAGCT,2.06,4.51,0.804,1.29,1.65,2.51,1.37,1.49,0.822,4.13,3.15,3.74,4.28,3.23,2.08,0.91,-0.604,2.4,2.23
CGTCCAAGGTAAATGCTAGGTCAGTGAAAGCATT,0.714,0.881,-1.05,-0.95,0.424,0.128,-0.305,0.803,-0.343,1.61,2.15,1.85,1.23,0.0865,0.316,2.53,1.11,0.355,-0.194
CAAACTAGGTCAAAGGTCAAAATCGAGCCAACCA,8.4,9.49,5.76,3.58,5.14,6.99,1.48,8.9,2.19,5.94,5.03,8.72,7.08,3.07,10.1,4.95,1.51,6.43,2.94
CGTCCAAGGGCAATGCTAGGTCAGTGAAAGCATT,0.816,0.945,-1.98,-1.04,1.08,1.04,-0.135,1.55,-0.607,3.1,3.04,3.71,2.64,0.887,0.71,2.98,0.346,0.893,0.429
CAAAATAGGTCAAGAGGTCAAAGTCCGCTTCCCG,7.42,7.83,2.31,1.62,5.84,6.31,2.24,7.5,2.71,5.7,6.03,8.39,7.82,2.72,8.82,4.28,1.76,6.53,3.91
CCTAGTTGGTCAGGTGGTCACACACCGGATATGA,0.0405,0.926,-0.00343,-0.318,1.26,0.174,0.369,0.505,1.18,1.25,1.48,1.03,1.38,-0.358,0.463,0.254,0.259,0.156,0.314
CCTAGATGGTCAGGAGGTCACACACCGGATATGA,1.16,2.88,0.417,0.0962,3.94,4.14,1.76,4.94,2.24,3.54,4.09,5.06,4.28,0.392,4.73,3.5,2.26,3.76,2.68
CATACACGGTCAGCTAGGCCAGAGTAGGGACGGC,-0.275,0.556,0.102,0.44,0.0796,-0.388,-0.264,-0.295,0.385,2.49,1.5,1.24,2.04,-0.438,0.355,0.226,-0.129,-0.0494,-0.286
GGAACGGGGGCATTCGAGTTGATAGCATGGCGAT,3.24,5.37,8.85,10.9,1.37,5.15,3.02,2.94,0.259,2.9,1.62,2.68,2.39,3.78,2.47,4.15,1.09,5.52,4.57
ACTTGGAGGACAAAGGTCAGAGCTACGCCAGTGA,2.6,5.22,1.39,1.18,4.64,4.33,0.449,5.83,2.6,4.72,4.32,6.26,5.66,1.71,5.24,3.55,0.496,3.58,1.62
CATACAGGGTCATCTAGGCCAGAGTAGGGACGGC,1.89,3.92,1.57,0.152,1.63,3.65,0.88,4.05,0.656,4.3,3.37,5.16,4.85,3.17,5.72,3.6,1.37,5.26,3.3
